Only some compounds are listed: those with a hit (about 7.8% of all), similar ones and a draw of the others.
Vaccinia mCherry = vaccinia inhibition (mCherry reporter). Potency, µM (top dose mostly 36.5 µM), inactives show at the top dose activity change, negative = inhibition, actives largely listed as inhibitors. 0.63% of 310,000 active. Vaccinia virus mCherry reporter infection, fluorescence. AID 720579; calls by dose curve; tested in A549 cells; also: potency is read from the fitted curve at half-maximal effect; nearly all actives have a fitted effect of over 35% in size
MARV entry inh = inhibitors of Marburg virus binding or cell entry | 1.8% of 300,000 active | AID 540276 | Marburg virus pseudotyped entry inhibition, cell reporter | Potency, µM (top dose mostly 37.8 µM), for inactives: top-dose activity change, negative = inhibition, most hits filed as inhibitors; calls by dose curve; tested in HEK293 cells; also: potency is read from the fitted curve at half-maximal effect
Lassa entry inh = blocks Lassa virus binding to or entry into cells. Potency, µM (highest dose often 37.9 µM), for the others: at the top dose activity change, negative = inhibition, most hits filed as inhibitors. Lassa virus pseudotype entry inhibition, cell reporter. AID 540256. 1.2% of 300,000 active; calls by dose curve; tested in HEK293 cells; also: potency is read from the fitted curve at half-maximal effect; nearly all actives have a fitted effect of over 50% in size
HCMV inh = human cytomegalovirus inhibition | 4.5% of 410,000 active | activity change, negative = inhibition, % at 57.5 µM | HFF cells, HCMV-luciferase reporter, 72 h; stronger effect = lower value; in the data active = activity change below about -60%; inconclusive = no clear call, values can overlap the other calls; inactive = above about -39%
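Steps: HFFs plated, 16 h 37C; compounds added; HCMV-luciferase added to MOI 1 PFU/cell; 72 h 37C; OneGlo reagent, 5 min room temperature; luminescence read, normalized to controls.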
Vaccinia Venus = inhibitors of vaccinia virus (Venus reporter); AID 720580; Vaccinia virus Venus reporter expression, fluorescence; 0.46% of 330,000 active; Potency, µM (titrated, usually from 36.5 µM), without a hit: at the top dose activity change, negative = inhibition, actives largely listed as inhibitors; calls by dose curve; tested in A549 cells; also: potency is read from the fitted curve at half-maximal effect; nearly all actives have a fitted effect of over 30% in size
HCV inhibitor = blocks hepatitis C virus. Huh7.5.1 HCVcc-Cre infection, luciferase reporter, 44 h. 3.4% of 340,000 active. Potency, µM (titrated, usually from 41.8 µM), without a hit: at the highest dose activity change, negative = inhibition, most hits filed as inhibitors; active = well fitted inhibition curve with a large enough effect; inconclusive = small, poorly fitted or top-dose-only effect, or another doubt; inactive = no such curve, though single readings can be large or run the other way; also: potency is read from the fitted curve at half-maximal effect
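HCVcc-Cre virus at an moi near 0.5 was added right after compound to cells cultured 4 h from seeding (1,000 cells/well). Luciferase activity was determined 44 h later, 15 min after substrate addition at RT.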
* marks the source's active call; other numbers are inactive results; i = inactive; ? = inconclusive; nt = no result shown; [ ] = another dose, or the depositor's remark. % is scaled to controls: 0 for no effect and ±100 for the full control effect.

SMILES	Vaccinia mCherry	MARV entry inh	Lassa entry inh	HCMV inh	Vaccinia Venus	HCV inhibitor
O=C(c1ccccc1-n1cccn1)N1CCOc2ccc(CN3CCOCC3)cc2C1	-0.6%	nt	nt	nt	14.1%	nt
CCOC(=O)c1cnc(SCc2nc(N)nc(Nc3ccc(F)cc3)n2)nc1N	nt	?	?	-96.5*	nt	?
Cc1sc(NC(=S)NC(=O)c2ccccc2)c(C#N)c1C	nt	?	0.0%	2.6	nt	1.4%
O=C(CC1(CC2=NS(=O)(=O)c3ccccc3N2)CCCC1)NCCc1ccccc1	i	nt	nt	-67.8*	-20.6%	?
C/C(CC(c1ccccc1)c1c(O)c2ccccc2oc1=O)=N\NC(N)=S (stereo not drawn)	3.98µM*	?	0.2%	47.9	7.94µM*	2.0%
COC(=O)[C@H](C)N(Cc1ccc(Cl)c(Cl)c1)S(=O)(=O)CCN1CCCC1	?	nt	nt	-16.4	?	?
CCNc1nc(NC(C)C)nc(N(C#N)CCOc2ccc(Cl)cc2Cl)n1	nt	-21.3%	0.9%	33.6	nt	5.01µM*
COC(=O)C1CCN(C(=O)c2oc3c(Cl)cc(C)cc3c2C)CC1	nt	nt	nt	17.1	nt	-22.3%
COc1cc(C(=O)Nc2ccc(OCc3cc(=O)n4cccc(C)c4n3)cc2)cc(OC)c1OC	8.91µM*	nt	-19.5%[46.1 µM]	-11.5	?	nt
CC1CCN(CCCNC(=O)c2cc3c(s2)-c2ccccc2OC3)CC1	nt	nt	nt	-18.3	nt	?
COc1ccccc1CNC(=O)C1CCN(S(=O)(=O)c2ccc3c(ccn3C)c2)CC1	-9.4%	nt	-0.5%[46.1 µM]	9.0	-9.1%	nt
C=CCSc1nc2ccccc2n1C(=O)/C=C/c1cc(OC)c(OC)c(OC)c1	nt	13µM*	9.2µM*	-110.5*	nt	6.31µM*
CCOC(=O)C1=C(CS(=O)(=O)c2ccc(Br)cc2)NC(=O)NC1c1ccccc1 (stereo not drawn)	0.6%	3.5%[46.1 µM]	-9.9%[46.1 µM]	-0.3	1.7%	nt
CCOc1ccc2c(c1)c(=O)c(C(=O)c1ccc(CC)cc1)cn2CC(=O)Nc1ccccc1OC	-18.1%	?	-21.3%[46.1 µM]	19.3	-18.8%	nt
Cc1ccc(NC(=O)c2ccc(OCC3CCCO3)cc2)c(C)c1 (stereo not drawn)	-8.4%	26.0%	7.7%	18.2	-5.5%	18.4%
O=C(NCc1ccccc1)c1ccc2c(c1)N(Cc1ccccc1F)C(=O)c1ccccc1S2=O (stereo not drawn)	-13.7%	?	-4.6%[46.1 µM]	-30.6	-6.6%	nt
COc1ccc(Cl)c(S(=O)(=O)N2CCCC2)c1	-7.9%	-8.4%	9.2%	32.8	0.0%	-4.9%
O=C(Nc1ccc(Cl)cc1)Nc1ccc(Cl)c(Cl)c1	12.6µM*	nt	nt	-98.4*	11.2µM*	?
CCOc1ccc(N(C(=O)c2snc(C(N)=O)c2N)C(C(=O)NCC2CCCO2)c2ccco2)cc1 (stereo not drawn)	-8.1%	12.6µM*	?	-36.2	-3.9%	-20.2%
COc1cc(NC(=O)Cn2c(=O)n(C(C)C)c(=O)c3oc4ccccc4c32)cc(OC)c1	-8.3%	nt	-7.7%[46.1 µM]	-22.0	-7.3%	nt
Cc1ccc(C2c3c(-c4cc(C)ccc4O)n[nH]c3C(=O)N2Cc2ccco2)cc1 (stereo not drawn)	-12.5%	?	?	-33.1	?	nt
O=C1C[C@H]2C=CCc3cccc(c32)CN1Cc1ccc(Br)cc1	-4.0%	nt	nt	nt	-14.2%	nt
Cc1ccc(C)c(NC(=S)N2CCN(S(C)(=O)=O)CC2)c1	-3.3%	1.5%[46.1 µM]	13.1%[46.1 µM]	-8.4	-9.5%	13.5%
Cc1ccn2c(Nc3ccc4c(c3)OCCO4)c(-c3cccs3)nc2c1	-14.0%	0.8%[46.1 µM]	27.5%[46.1 µM]	45.2	-8.1%	nt
COc1cccc(/C=C2\Sc3ccc(C(=O)NCc4cccnc4)cc3N(C)C2=O)c1	i	?	-11.6%[46.1 µM]	0.0	-21.1%	?
NC(=S)c1ncc(C(F)(F)F)cc1Cl	-10.5%	15.9%	0.1%	6.0	-8.9%	9.7%
CCOC(=O)c1cccc(Nc2ncnc3ccc(C)cc23)c1	nt	?	-16.8%	-23.9	?	25.1µM*
Cc1ccccc1NC(=O)Cc1nc(COC(=O)c2ccc(S(C)(=O)=O)c([N+](=O)[O-])c2)cs1	nt	nt	nt	nt	nt	10µM*
NS(=O)(=O)c1ccc(NCc2cc(Cl)ccc2OCc2ccccc2F)cc1	nt	-4.0%	-24.8%	-61.0*	nt	?

Screens (PubChem BioAssay)
